The values below come from PubChem BioAssay (NCI).

Experiment [1] can be described thus: NCI Yeast Anticancer Drug Screen. Data for the rad50 strain (AID 155).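 Further: 0% = growth of vehicle-only cultures of the same strain.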 The note with it: S. cerevisiae rad50 strain growth inhibition, stronger effect = higher value. The method in brief:
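Readout: growth inhibition relative to vehicle-treated cultures. Compound exposure was carried out in a genetically defined yeast strain deficient in DNA damage repair.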

Experiment [2] is described as follows: NCI Yeast Anticancer Drug Screen. Data for the mec2-1 strain (AID 157). The following applies: S. cerevisiae mec2-1 strain, stronger effect = higher value. The method in brief:
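Cells of the genetically defined mec2-1 yeast strain are incubated with test compound. Inhibition of growth is calculated against vehicle-treated controls.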

A short description of experiment [3]: NCI Yeast Anticancer Drug Screen. Data for the sgs1 mgt1 strain (AID 161).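 Further: 0% = growth of cultures given vehicle only.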 The note with it: S. cerevisiae sgs1 mgt1 strain, stronger effect = higher value. The method in brief:
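Mutant yeast exposed to compound; growth scored against vehicle-only wells.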

A short description of experiment [4]: NCI Yeast Anticancer Drug Screen. Data for the cln2 rad14 strain (AID 165).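 Further: 0% = growth equal to vehicle treated cultures.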 The following applies: S. cerevisiae cln2 rad14 strain, stronger effect = higher value. The method in brief: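 The screen exposed genetically defined yeast (cln2 rad14) to test compounds and scored growth inhibition relative to vehicle-treated controls.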
The nature of experiment [5]: NCI Yeast Anticancer Drug Screen. Data for the bub3 strain (AID 167). The following applies: S. cerevisiae bub3 mutant strain, stronger effect = higher value. The method in brief: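 Readout: yeast growth inhibition, expressed relative to vehicle-only wells. The test organism is a mutant strain from a panel with lesions in DNA repair or checkpoint genes.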
The nature of experiment [6]: NCI Yeast Anticancer Drug Screen. Data for the mlh1 rad18 strain (AID 175). The following applies: S. cerevisiae mlh1 rad18 strain growth inhibition, stronger effect = higher value. The essentials:
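Compound-treated yeast growth, normalised to vehicle controls. Strain bears defined DNA repair mutations.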

The mark [7] stands for this setting: at 5.0 µM (retest, dose inferred, filed as 0.5).
Setting [8] is: at 50.0 µM (retest, dose inferred, filed as 5.0).

About 79,000 compounds went through this panel and 15% of them were active in at least one assay; those are over-represented in the sample as a whole. Unmarked numbers belong to inactive results. The source made the active and inactive calls. No stated cut-off is given here; in the data, active means growth inhibition above about 70%; inactive means the rest.

For `O=C(O)C1C(c2ccccc2)=C1c1ccccc1`, the growth inhibition in experiment [1] (setting [7]) is -7%; in experiment [1] (setting [8]), 22%; in experiment [1] (at 50.0 µM), 73.8% (active); in experiment [2] (setting [7]), 0%; in experiment [2] (setting [8]) it was 7%; in experiment [2] (at 50.0 µM), 56.4%. The growth inhibition in experiment [3] (setting [7]) is 10%; in experiment [3] (setting [8]), 41%; in experiment [3] (at 50.0 µM), 59.6%; in experiment [4] (setting [7]), -44%; in experiment [4] (setting [8]), -3%; in experiment [4] (at 50.0 µM), 57.8%. Also, the growth inhibition was -22% in experiment [5] (setting [7]); 7% in experiment [5] (setting [8]); 39.2% in experiment [5] (at 50.0 µM); -12% in experiment [6] (setting [7]); 12% in experiment [6] (setting [8]); 46.5% in experiment [6] (at 50.0 µM).

With `CCCCCCCCCCCC(=O)OCCOC(=O)CCCCCCCCCCC`, the growth inhibition in experiment [1] (setting [7]) was -8%; in experiment [1] (setting [8]), -5%; in experiment [1] (at 50.0 µM), -5.95%; in experiment [2] (setting [7]) it was -1%; in experiment [2] (setting [8]), -12%; in experiment [2] (at 50.0 µM), -11.3%. The growth inhibition was -22% in experiment [3] (setting [7]); -7% in experiment [3] (setting [8]); -20.6% in experiment [3] (at 50.0 µM); 1% in experiment [4] (setting [7]); -5% in experiment [4] (setting [8]); -4% in experiment [4] (at 50.0 µM). For the same compound, the growth inhibition was 2% in experiment [5] (setting [7]); -12% in experiment [5] (setting [8]); -3.35% in experiment [5] (at 50.0 µM); 3% in experiment [6] (setting [7]); -6% in experiment [6] (setting [8]); 7.4% in experiment [6] (at 50.0 µM).

With `O=c1ccc2ccc(Cl)cc2[nH]1`, the growth inhibition in experiment [1] (setting [7]) was -9%; in experiment [1] (setting [8]) it was 1%; in experiment [1] (at 50.0 µM), -27.9%; in experiment [2] (setting [7]), -5%; in experiment [2] (setting [8]) it was 16%; in experiment [2] (at 50.0 µM), -5.9%. The growth inhibition was -5% in experiment [3] (setting [7]); -8% in experiment [3] (setting [8]); 8.05% in experiment [3] (at 50.0 µM); 17% in experiment [4] (setting [7]); 17% in experiment [4] (setting [8]); 50% in experiment [4] (at 50.0 µM). The growth inhibition is 4% in experiment [5] (setting [7]); 1% in experiment [5] (setting [8]); -10.3% in experiment [5] (at 50.0 µM); 9% in experiment [6] (setting [7]); 20% in experiment [6] (setting [8]); 4.8% in experiment [6] (at 50.0 µM).

Turning to `CC(C)SC(=S)Nc1cc(C(F)(F)F)ccc1Cl`, the growth inhibition in experiment [1] (setting [7]) was -2%; in experiment [1] (setting [8]), 99% (active); in experiment [1] (at 50.0 µM) it was 99.5% (active); in experiment [2] (setting [7]), 2%; in experiment [2] (setting [8]), 98% (active); in experiment [2] (at 50.0 µM), 99.7% (active). In addition, the growth inhibition was 0% in experiment [3] (setting [7]); 100% (active) in experiment [3] (setting [8]); 99.6% (active) in experiment [3] (at 50.0 µM); -15% in experiment [4] (setting [7]); 98% (active) in experiment [4] (setting [8]); 99.4% (active) in experiment [4] (at 50.0 µM). Also, the growth inhibition in experiment [5] (setting [7]) was 2%; in experiment [5] (setting [8]), 91% (active); in experiment [5] (at 50.0 µM), 99.5% (active); in experiment [6] (setting [7]), 0%; in experiment [6] (setting [8]) it was 97% (active); in experiment [6] (at 50.0 µM) it was 99.5% (active).

Turning to `C=C(Br)COc1ccc2c(C)cc(=O)oc2c1`, the growth inhibition in experiment [1] (setting [7]) is 38%; in experiment [1] (setting [8]) it was 39%; in experiment [1] (at 50.0 µM), 67.5%; in experiment [2] (setting [7]) it was 35%; in experiment [2] (setting [8]), 32%; in experiment [2] (at 50.0 µM), 25.7%. Moreover, the growth inhibition in experiment [3] (setting [7]) was 42%; in experiment [3] (setting [8]), 47%; in experiment [3] (at 50.0 µM), 75.2% (active); in experiment [4] (setting [7]), 38%; in experiment [4] (setting [8]), 32%; in experiment [4] (at 50.0 µM), 36%. Besides, the growth inhibition was 45% in experiment [5] (setting [7]); 43% in experiment [5] (setting [8]); 68.8% in experiment [5] (at 50.0 µM); 49% in experiment [6] (setting [7]); 51% in experiment [6] (setting [8]); 49.8% in experiment [6] (at 50.0 µM).

On to `[O-][n+]1ccccc1Sc1nc(Sc2cccc[n+]2[O-])nc(Sc2cccc[n+]2[O-])n1`, for which the growth inhibition in experiment [1] (setting [7]) was 98% (active); in experiment [1] (setting [8]), 99% (active); in experiment [1] (at 50.0 µM) it was 89.8% (active); in experiment [2] (setting [7]), 99% (active); in experiment [2] (setting [8]), 99% (active); in experiment [2] (at 50.0 µM), 91.7% (active). The growth inhibition was 99% (active) in experiment [3] (setting [7]); 98% (active) in experiment [3] (setting [8]); 92.7% (active) in experiment [3] (at 50.0 µM); 98% (active) in experiment [4] (setting [7]); 98% (active) in experiment [4] (setting [8]); 90% (active) in experiment [4] (at 50.0 µM). The growth inhibition in experiment [5] (setting [7]) is 98% (active); in experiment [5] (setting [8]), 99% (active); in experiment [5] (at 50.0 µM) it was 90.3% (active); in experiment [6] (setting [7]) it was 100% (active); in experiment [6] (setting [8]), 99% (active); in experiment [6] (at 50.0 µM), 88.4% (active).

On to `Cc1ccc2c(ccc3ccccc32)c1`, for which the growth inhibition is -23% in experiment [1] (setting [7]); 42% in experiment [1] (setting [8]); 74.3% (active) in experiment [1] (at 50.0 µM); 1% in experiment [2] (setting [7]); 10% in experiment [2] (setting [8]); 16.4% in experiment [2] (at 50.0 µM). Further, the growth inhibition was -7% in experiment [3] (setting [7]); 16% in experiment [3] (setting [8]); 57.5% in experiment [3] (at 50.0 µM); -25% in experiment [4] (setting [7]); -12% in experiment [4] (setting [8]); 10.2% in experiment [4] (at 50.0 µM). Moreover, the growth inhibition in experiment [5] (setting [7]) was -15%; in experiment [5] (setting [8]), 38%; in experiment [5] (at 50.0 µM), 71% (active); in experiment [6] (setting [7]), -67%; in experiment [6] (setting [8]) it was 39%; in experiment [6] (at 50.0 µM) it was 34.6%.

As for `Cc1cc(N/N=C(\c2ccccc2)c2ccccn2)nc2ccccc12`, the growth inhibition in experiment [1] (setting [7]) is 33%; in experiment [1] (setting [8]) it was 91% (active); in experiment [1] (at 50.0 µM), 96.9% (active); in experiment [2] (setting [7]), 10%; in experiment [2] (setting [8]) it was 91% (active); in experiment [2] (at 50.0 µM), 97.8% (active). The growth inhibition in experiment [3] (setting [7]) is 14%; in experiment [3] (setting [8]) it was 83% (active); in experiment [3] (at 50.0 µM), 96.5% (active); in experiment [4] (setting [7]) it was -7%; in experiment [4] (setting [8]) it was 69%; in experiment [4] (at 50.0 µM) it was 97.6% (active). Besides, the growth inhibition was 19% in experiment [5] (setting [7]); 90% (active) in experiment [5] (setting [8]); 97.4% (active) in experiment [5] (at 50.0 µM); 25% in experiment [6] (setting [7]); 92% (active) in experiment [6] (setting [8]); 97.5% (active) in experiment [6] (at 50.0 µM).

For the compound `CCN(CC)CCCNc1cccc2ccc(OC)nc12`, the growth inhibition was 1% in experiment [1] (setting [7]); 50% in experiment [1] (setting [8]); 73.8% (active) in experiment [1] (at 50.0 µM); 0% in experiment [2] (setting [7]); 24% in experiment [2] (setting [8]); 13% in experiment [2] (at 50.0 µM). Further, the growth inhibition in experiment [3] (setting [7]) was -9%; in experiment [3] (setting [8]), 60%; in experiment [3] (at 50.0 µM), 66%; in experiment [4] (setting [7]), -1%; in experiment [4] (setting [8]), 33%; in experiment [4] (at 50.0 µM), 32.7%. Further, the results for the growth inhibition in experiment [5] (setting [7]), in experiment [5] (setting [8]) and in experiment [5] (at 50.0 µM) were 2%, 40% and 51.8%, respectively.

For `CC1CCC(C(O)(C(=O)O)C2CCC(C)CC2)CC1` (centres undefined), the growth inhibition is 23% in experiment [1] (setting [7]); 30% in experiment [1] (setting [8]); 37.9% in experiment [1] (at 50.0 µM); 26% in experiment [2] (setting [7]); 39% in experiment [2] (setting [8]); 19.3% in experiment [2] (at 50.0 µM). Also, the growth inhibition in experiment [3] (setting [7]) is 34%; in experiment [3] (setting [8]), 61%; in experiment [3] (at 50.0 µM), 10.2%; in experiment [4] (setting [7]), 78% (active); in experiment [4] (setting [8]), 57%; in experiment [4] (at 50.0 µM) it was 47.6%. For the same compound, the growth inhibition in experiment [5] (setting [7]) is 25%; in experiment [5] (setting [8]), -73%; in experiment [5] (at 50.0 µM), 49.1%.
